About 83,000 compounds went through this panel and 20% of them were active in at least one assay; those are over-represented in the sample as a whole.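 Interpretation: 100, growth as untreated; towards 0, rising growth inhibition; 0, no net growth; 0 to -100, cell death. Compounds scoring below 10 were considered active.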 Active and inactive are the calls of the source.
What follows are compounds tested on HL-60(TB) leukemia (assay: NCI-60 one-dose screen, 48 h (100 = growth as untreated, 0 = no growth, -100 = all killed)). Details: 10 µM unless noted.
With `O=C(Nc1cccc(Cl)c1)Nc1nc2cc([N+](=O)[O-])ccc2o1` the growth was 52.7% (inactive). With `Oc1ccc(CSc2nnc(-c3ccncc3)n2-c2ccccc2)c2cccnc12` the growth was 10.9% (inactive). In the case of `O=C(NNc1nc2cc(F)cc(F)c2n2cccc12)c1cnccn1`, the growth is reported as -25% (active). With `Cc1ccc(S(=O)(=O)NCCCNc2nccc(-c3[nH]c(-c4ccccc4)nc3-c3ccc(F)c(O)c3)n2)cc1` the growth was 82.4% (inactive). For `COc1ccc(-c2nnc(SCc3ccc(O)c4ncccc34)n2-c2ccccc2)cc1`, the growth was 10.9% (inactive). With `CCCCOc1ccc(S(=O)(=O)N2CCN(c3nc(C)cc(N4CCOCC4)n3)CC2)cc1` the growth was 20.3% (inactive). With `CN1CCN(Cc2ccc(NC(=O)c3cncc(C#Cc4cnc5ccc(O[C@H]6CCOC6)nn45)c3)cc2C(F)(F)F)CC1` the growth was -41.2% (active). For `COc1cc(Cn2cc3c(c2)-c2onc(CN4CCOCC4)c2CC3)cc(OC)c1OC`, the growth was 99.9% (inactive). In the case of `CS(=O)(=O)c1ccc(-c2nc3ccccn3c2C=Nc2ccc(Cl)cc2)cc1`, the growth is reported as 59.7% (inactive). `COc1cc(/C=C/C(=O)c2ccc(NC(=O)CSc3nnc(-c4ccc(-c5nc6ccc(Cl)cc6[nH]5)cc4)o3)cc2)cc(OC)c1OC` was tested, and the growth was 73.6% (inactive). With `COc1cc(/C=C/C(=O)c2cc(OC)c(OC)c(OC)c2)ccc1Oc1nc(NCCO)nc(N2CCOCC2)n1` the growth was -5.23% (active). With `COc1c(N2CC3CCCNC3C2)c(F)cc2c(=O)c(C(=O)N/N=C/c3ccc(Br)cc3)cn(C3CC3)c12` (configuration not stated) the growth was 84% (inactive). In the case of `Cc1cc(=O)oc2cc(OCCCOc3ccc(/C=C/C(=O)Nc4ccc(Cl)cc4)cc3)ccc12`, the growth is reported as 86.1% (inactive). For `Cc1ccc(-c2cc3nc(C(Cl)Cl)nc(-c4ccco4)n3n2)cc1`, the growth was -11.9% (active). In the case of `CCCCc1nc2c(N)nc3ccccc3c2n1Cc1ccc(OC)cc1`, the growth is reported as 31% (inactive). For `O=C(CCCCCCNC(=O)c1csc(Br)n1)NO`, the growth was 5.2% (active). `COc1ccc2c(c1)c(CC(=O)[Se]CC(=O)O)c(C)n2C(=O)c1ccc(Cl)cc1` was tested, and the growth was 53.7% (inactive). With `Clc1ccc2oc3c(NCCCn4ccnc4)c4ccccc4nc3c2c1` the growth was 29% (inactive). With `O=C(c1ccc(Cl)cc1)C1[C@H](c2ccc(Cl)cc2)[C@@H](c2ccccc2)NC12C(=O)Nc1ccc(Br)cc12` (some centres not stated) the growth was 22.3% (inactive). For `CCNC(=O)Oc1ccc(/C(=C(/C)c2ccc(Cl)cc2)c2ccc(OCCN(C)C)cc2)cc1`, the growth was 52.7% (inactive). In the case of `COc1cccc2c1[C@H](OC)[C@]13O[C@@]1(C2=O)[C@H](O)[C@H](C)[C@@](O)(C(=O)[C@@H]1O[C@H]1C)[C@@H]3O`, the growth is reported as -46.6% (active). With `O=C(CSc1nnc(-c2ccc(Cl)cc2)n1-c1ccccc1)Nc1ccccc1Cl` the growth was 91.8% (inactive). `COc1ccc(/C=N\NC(=O)c2cnn(CC(O)c3ccccc3)c2N)cc1OCc1ccc(Cl)cc1` (configuration not stated) was tested, and the growth was 99.7% (inactive). In the case of `C=C1C(=O)O[C@@H]2C[C@@H](C)CCC(=O)[C@](C)(OC(C)=O)C[C@H](OC(=O)/C(C)=C\C)[C@@H]12`, the growth is reported as 26.4% (inactive). With `CC1OC(O[C@@H]2[C@H](O)C(CO)OC(O[C@H]3COC(O[C@H]4CC[C@]5(C)[C@H]6CC[C@]78OC[C@@]9(CCC(C)(C)C[C@H]97)[C@H](O)C[C@@]8(C)[C@]6(C)CC[C@H]5C4(C)C)[C@@H](OC4OC(CO)[C@@H](O)[C@@H](O)[C@@H]4O)[C@@H]3O)[C@H]2OC2OC[C@@H](O)[C@@H](O)[C@@H]2O)[C@@H](O)[C@@H](O)[C@H]1O` (some centres not stated) the growth was -61.4% (active). For `Cc1ccccc1NC(=O)Nc1nc2ccc([N+](=O)[O-])cc2s1`, the growth was -27.7% (active). For `CS(=O)(=O)c1ccc(-n2cc(/C=C/C(=O)c3ccc(NC(=O)CO[N+](=O)[O-])cc3)c(-c3ccc(Cl)cc3)n2)cc1`, the growth was 109% (inactive). For `Cc1occc1-c1nc2s/c(=C/c3ccc(-c4cc(C(F)(F)F)ccc4Cl)o3)c(=O)n2n1`, the growth was 106% (inactive). With `CCCC(=O)NC(c1cccnc1)c1cc(Cl)c2cccnc2c1O` (configuration not stated) the growth was 34.1% (inactive). `N#Cc1c(-c2cccs2)cc(-c2cnccn2)nc1SCC(=O)N/N=C/c1ccncc1` was tested, and the growth was 118% (inactive). `CCCC[n+]1ccc(SCC(=O)n2ccc3ccccc32)c2ccccc21` was tested, and the growth was 86.8% (inactive). With `COc1ccc(-c2nc(SCC(C)C)nc(N/N=C\c3cccc([N+](=O)[O-])c3)c2C#N)cc1` the growth was 85.1% (inactive).

— PubChem BioAssay (NCI)
